Experimental data from the supplement of paper PMC9262897, “Low-cost anti-mycobacterial drug discovery using engineered E. coli” (Nature Communications, 2022).
Counter-ions that a name gives are not always drawn. ± gives the standard deviation of the averaged measurements.

Columns and labels:
Assay in all cases: growth (OD600 after 10 h); higher = more growth (less inhibition)
[1] = system: E. coli TESEC Alr+ wild-type control; details: compound 0.1 mM; raw OD600 reference: median of DMSO wells 0.241, cell-free background 0.041
Protocol: (§1)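 TESEC Mtb Alr E. coli, or the Alr+ wild-type control, in 384-well plates with Prestwick library compounds at 0.1 mM and 1% DMSO, across arabinose induction levels of 1E3 to 1E7 nM. Growth is read as OD600 after 10 h at 37 °C in triplicate biological replicates.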

E. coli TESEC Mtb Alr [2] = details: compound 0.1 mM
Protocol: as §1

E. coli TESEC Mtb Asd = details: compound 0.1 mM
Protocol: (§2)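 TESEC E. coli strains in which the native enzyme is deleted and replaced by arabinose-inducible Mtb Asd, DapB, CysH or TrpD, each grown in its selective medium. Strains were screened against the Prestwick library at 0.1 mM and 1% DMSO in 384-well format at low and high arabinose induction. Growth is read as OD600 after 10 h in triplicate.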

E. coli TESEC Mtb DapB = details: compound 0.1 mM
Protocol: as §2

[3] = system: E. coli TESEC Alr+ wild-type control; details: compound 0.1 mM; raw OD600 reference: median of DMSO wells 0.49, cell-free background 0.052
Protocol: (§3)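 TESEC Mtb Alr E. coli (ΔaraC ΔtolC ΔentC Δalr ΔdadX, arabinose-inducible Mtb Alr) or the Alr+ wild-type control strain, grown in defined M9-fructose medium without D-alanine in 96-well plates with Prestwick library compounds at 0.1 mM and 1% DMSO. Low Alr induction is 0.1 µM arabinose and high induction is 10 mM arabinose.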

E. coli TESEC Mtb Alr [4] = details: compound 0.1 mM; remark: listed apart in the source
Protocol: as §3

[5] = arabinose 1000 nM, raw OD600 reference: median of DMSO wells 0.294, cell-free background 0.041
[6] = arabinose 10000 nM, raw OD600 reference: median of DMSO wells 0.264, cell-free background 0.041
[7] = arabinose 100000 nM, raw OD600 reference: median of DMSO wells 0.201, cell-free background 0.041
[8] = arabinose 1000000 nM, raw OD600 reference: median of DMSO wells 0.193, cell-free background 0.041
[9] = arabinose 10000000 nM, raw OD600 reference: median of DMSO wells 0.146, cell-free background 0.041
[10] = arabinose induction (level): High, raw OD600 reference: median of DMSO wells 0.331, cell-free background 0.041
[11] = arabinose induction (level): Low, raw OD600 reference: median of DMSO wells 0.417, cell-free background 0.041
[12] = arabinose induction (level): High, raw OD600 reference: median of DMSO wells […], cell-free background 0.041
[13] = arabinose induction (level): Low, raw OD600 reference: median of DMSO wells 0.227, cell-free background 0.041
[14] = arabinose 100 nM, raw OD600 reference: median of DMSO wells 0.413, cell-free background 0.052
[15] = arabinose 10000000 nM, raw OD600 reference: median of DMSO wells […], cell-free background 0.052

Row | Structure (SMILES) | growth [1] | growth (E. coli TESEC Mtb Alr [2]; [5]) | growth (E. coli TESEC Mtb Alr [2]; [6]) | growth (E. coli TESEC Mtb Alr [2]; [7]) | growth (E. coli TESEC Mtb Alr [2]; [8]) | growth (E. coli TESEC Mtb Alr [2]; [9]) | growth (E. coli TESEC Mtb Asd; [10]) | growth (E. coli TESEC Mtb Asd; [11]) | growth (E. coli TESEC Mtb DapB; [12]) | growth (E. coli TESEC Mtb DapB; [13]) | growth [3] | growth (E. coli TESEC Mtb Alr [4]; [14]) | growth (E. coli TESEC Mtb Alr [4]; [15])
1 | COc1ccccc1OCC(O)CO (centres undefined) [Guaifenesin] | 0.238 ± 0.0069 | 0.306 ± 0.021 | 0.274 ± 0.0056 | 0.191 ± 0.0043 | 0.19 ± 0.0056 | 0.141 ± 0.0035 | 0.427 ± 0.031 | 0.377 ± 0.14 | 0.192 ± 0.013 | 0.228 ± 0.023 | 0.535 ± 0.093 | 0.408 ± 0.011 | 0.345 ± 0.015
2 | N=C(NCCCCCCNC(=N)NC(=N)Nc1ccc(Cl)cc1)NC(=N)Nc1ccc(Cl)cc1 [Chlorhexidine] | 0.04463 ± 0.00035 | 0.0435 ± 0.00051 | 0.0456 ± 0.003 | 0.0447 ± 0.0014 | 0.04363 ± 0.00015 | 0.0449 ± 0.0005 | 0.0592 ± 0.0021 | 0.0584 ± 0.0011 | 0.0506 ± 0.0011 | 0.0542 ± 0.0085 | 0.0486 ± 0.0014 | 0.04807 ± 5.8e-05 | 0.054 ± 0.0013
3 | CCCNC(C)(C)COC(=O)c1ccccc1 [Meprylcaine hydrochloride] | 0.234 ± 0.0059 | 0.298 ± 0.0024 | 0.2777 ± 0.0023 | 0.211 ± 0.0098 | 0.215 ± 0.025 | 0.133 ± 0.0041 | 0.281 ± 0.061 | 0.338 ± 0.025 | 0.182 ± 0.022 | 0.221 ± 0.0093 | 0.6187 ± 0.0042 | 0.419 ± 0.0049 | 0.339 ± 0.0092
4 | COc1cc(C(=O)NS(=O)(=O)c2ccccc2C)ccc1Cc1cn(C)c2ccc(NC(=O)OC3CCCC3)cc12 [Zafirlukast] | 0.125 ± 0.0034 | 0.0976 ± 0.0046 | 0.0651 ± 0.0044 | 0.164 ± 0.0027 | 0.128 ± 0.0091 | 0.168 ± 0.0084 | 0.193 ± 0.022 | 0.12 ± 0.047 | 0.179 ± 0.018 | 0.213 ± 0.033 | 0.189 ± 0.01 | 0.257 ± 0.018 | 0.215 ± 0.024
5 | CC(C)NCC(O)c1ccc2ccccc2c1 (centres undefined) [Pronethalol hydrochloride] | 0.245 ± 0.013 | 0.305 ± 0.0032 | 0.2658 ± 0.0016 | 0.207 ± 0.023 | 0.187 ± 0.0061 | 0.142 ± 0.0032 | 0.247 ± 0.045 | 0.431 ± 0.085 | 0.194 ± 0.015 | 0.225 ± 0.03 | 0.473 ± 0.048 | 0.403 ± 0.012 | 0.351 ± 0.017
6 | NNC(=O)c1ccncc1 [Isoniazid] | 0.242 ± 0.0073 | 0.288 ± 0.006 | 0.275 ± 0.0043 | 0.239 ± 0.052 | 0.186 ± 0.007 | 0.139 ± 0.0028 | 0.396 ± 0.028 | 0.429 ± 0.083 | 0.194 ± 0.0035 | 0.242 ± 0.052 | 0.458 ± 0.054 | 0.405 ± 0.0067 | 0.359 ± 0.022
7 | O=C(O)c1cc(/N=N/c2ccc(S(=O)(=O)Nc3ccccn3)cc2)ccc1O [Sulfasalazine] | 0.274 ± 0.0048 | 0.308 ± 0.0065 | 0.254 ± 0.0054 | 0.193 ± 0.018 | 0.169 ± 0.011 | 0.131 ± 0.0032 | 0.314 ± 0.065 | 0.363 ± 0.054 | 0.207 ± 0.018 | 0.231 ± 0.03 | 0.473 ± 0.032 | 0.431 ± 0.0053 | 0.349 ± 0.017
8 | N=C(N)N1CCc2ccccc2C1 [Debrisoquin sulfate] | 0.237 ± 0.0047 | 0.288 ± 0.013 | 0.254 ± 0.0074 | 0.222 ± 0.036 | 0.174 ± 0.0076 | 0.147 ± 0.0083 | 0.373 ± 0.058 | 0.373 ± 0.027 | 0.209 ± 0.022 | 0.22 ± 0.039 | 0.567 ± 0.039 | 0.406 ± 0.01 | 0.334 ± 0.013
9 | CCOC(=O)[C@H](CCc1ccccc1)N[C@@H](C)C(=O)N1CCC[C@H]1C(=O)O [Enalapril maleate] | 0.247 ± 0.014 | 0.296 ± 0.017 | 0.25 ± 0.0032 | 0.231 ± 0.03 | 0.174 ± 0.0046 | 0.161 ± 0.009 | 0.322 ± 0.039 | 0.373 ± 0.067 | 0.188 ± 0.018 | 0.268 ± 0.029 | 0.499 ± 0.024 | 0.412 ± 0.011 | 0.355 ± 0.017
10 | CN1C(=O)CC(c2ccccc2)C1=O (centres undefined) [Phensuximide] | 0.244 ± 0.0072 | 0.299 ± 0.0059 | 0.281 ± 0.0045 | 0.183 ± 0.022 | 0.231 ± 0.02 | 0.138 ± 0.011 | 0.338 ± 0.022 | 0.401 ± 0.035 | 0.174 ± 0.0062 | 0.219 ± 0.015 | 0.544 ± 0.076 | 0.431 ± 0.015 | 0.357 ± 0.0052
11 | COc1ccc(CN2CCN(C(c3ccc(F)cc3)c3ccc(F)cc3)CC2)c(OC)c1OC [Lomerizine hydrochloride] | 0.119 ± 0.0034 | 0.126 ± 0.0034 | 0.0765 ± 0.0014 | 0.137 ± 0.0039 | 0.05757 ± 0.00049 | 0.0717 ± 0.0016 | 0.0685 ± 0.0042 | 0.0562 ± 0.0023 | 0.0966 ± 0.0085 | 0.0956 ± 0.013 | 0.233 ± 0.0047 | 0.248 ± 0.018 | 0.0708 ± 0.013
12 | NCCC[C@H](N)CC(=O)N[C@H]1CNC(=O)[C@H]([C@H]2C[C@H](O)NC(N)=N2)NC(=O)/C(=C/NC(N)=O)NC(=O)[C@H](CO)NC(=O)[C@H](CO)NC1=O [Viomycin sulfate] | 0.178 ± 0.011 | 0.251 ± 0.012 | 0.1314 ± 0.0004 | 0.138 ± 0.0014 | 0.112 ± 0.0031 | 0.143 ± 0.0015 | 0.281 ± 0.032 | 0.268 ± 0.016 | 0.169 ± 0.0056 | 0.226 ± 0.031 | 0.193 ± 0.13 | 0.226 ± 0.14 | 0.0681 ± 0.0071
13 | O=C1Nc2ccc(Cl)cc2[C@@](C#CC2CC2)(C(F)(F)F)O1 [Efavirenz] | 0.0395 ± 0.00017 | 0.0401 ± 0.00093 | 0.0421 ± 0.0013 | 0.0412 ± 0.0003 | 0.03963 ± 0.00025 | 0.0413 ± 0.0013 | 0.0541 ± 0.0055 | 0.0488 ± 0.0019 | 0.0481 ± 0.00017 | 0.048 ± 0.00069 | 0.047 ± 0.00044 | 0.259 ± 0.075 | 0.049 ± 0.00044
